# Bioassay records: PubChem, National Center for Advancing Translational Sciences (NCATS)
# In the library only some 19% were active in any assay of this set; here they are far more common.
# HT1080 IDH1KD tx = qHTS for induction of synthetic lethality in tumor cells producing 2HG: qHTS for the HT-1080-IDH1KD cell line | HT-1080 IDH1 knockdown viability, ATP luminescence, 48 h | Potency, µM (titrated, usually from 46.1 µM), usual class: cytotoxic | 360,000 compounds, 2% hits
#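 HT-1080-IDH1KD cells (IDH1 knocked down), 750/well in RPMI with 5% FBS, treated with compound 48 h at 37 degrees C. Viability by CellTiter-Glo luminescence, normalised to DMSO and no-cell wells; concentration-response curves classed.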
# TDP1 cell noCPT = qHTS for Inhibitors of human tyrosyl-DNA phosphodiesterase 1 (TDP1): qHTS in cells in absence of CPT; Potency, µM (top dose mostly 46.2 µM), usual class: inhibitors; 420,000 compounds, 15% hits; AID 686978, 2013; DT40 Tdp1-/- hTDP1 cells, no CPT, ATP luminescence, 48 h; note: nearly all actives have a fitted effect of over 55% in size
#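 Compound effects on proliferation are scored in DT40 Tdp1-/-;hTDP1 cells in the absence of CPT. ATP levels (CellTiter-Glo luminescence) are recorded after a ≥48 hr, 37 °C incubation.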
# KB-3-1 tox = qHTS assay for MDR1-selective chemotherapeutics: Primary screen using the parental adenocarcinoma cell KB-3-1 | KB-3-1 viability, CellTiter-Glo ATP luminescence, 72 h | Potency, µM (doses to about 46.1 µM), actives largely listed as cytotoxic | 400,000 compounds, 1.4% hits | AID 1347075, 2019; note: nearly all actives have a fitted effect of over 60% in size
#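 Screening of KB-3-1 cells (DMEM, 10% FBS, phenol-red free) ran from lowest to highest compound concentration; after 72 h at 37 °C viability was read luminescently and curves fitted.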
# DT40 TDP1 CPT = qHTS for Inhibitors of human tyrosyl-DNA phosphodiesterase 1 (TDP1): qHTS in cells in presence of CPT | AID 686979, 2013 | chicken DT40 Tdp1-/-;hTDP1 cells + 20 nM CPT, ATP luminescence, 48 h | 420,000 compounds, 12% hits | Potency, µM (series often up to 46.2 µM), hits mostly inhibitors; note: nearly all actives have a fitted effect of over 55% in size
#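 Chicken DT40 Tdp1-/- cells stably complemented with human TDP1 were seeded at 400 cells/well in medium containing 20 nM camptothecin, exposed to pin-transferred compounds, and grown at 37 °C for at least 48 hr. Viability was read as ATP luminescence.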
# HT1080NT lethal = qHTS for induction of synthetic lethality in tumor cells producing 2HG: qHTS for the HT-1080-NT fibrosarcoma cell line | HT-1080-NT fibrosarcoma viability, CellTiter-Glo ATP luminescence, 48 h | Potency, µM (doses to about 46.1 µM), usual class: cytotoxic | 360,000 compounds, 1.6% hits | AID 686970, 2013;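 note: NT is the 2HG producing partner of a matched IDH1 knockdown line; nearly all actives have a fitted effect of over 55% in size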
#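 Compounds were tested in concentration-response format on HT-1080-NT cells for 48 hours at 37 degrees C. Cell viability came from CellTiter-Glo luminescence; curves were classified by r2, response magnitude and activity.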
# KB-V1 cytotox = qHTS assay for MDR1-selective chemotherapeutics: Primary screen using the drug-selected MDR subline cells KB-V1. Potency, µM (highest dose often 46.1 µM), hits mostly cytotoxic. 400,000 compounds, 3.4% hits. KB-V1 MDR cells viability, CellTiter-Glo, 72 h; note: nearly all actives have a fitted effect of over 60% in size
#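 Drug-selected KB-V1 cells, grown in DMEM lacking phenol red with 10% FBS, receive compound titrations; after three days at 37 degrees C, surviving cell ATP is quantified by CellTiter-Glo luminescence and responses normalized and curve-fitted.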
# Hits are given with their value; - = inactive; ? = inconclusive; . = not tested or not shown. Calls come from the whole dose curve; as a rule, active = well fitted curve in the direction sought with a large enough effect; inconclusive = small, poorly fitted or top-dose-only effect, or another doubt; inactive = no such curve, though single readings can be large; an effect the other way counts as inactive or inconclusive.
SMILES,HT1080 IDH1KD tx,TDP1 cell noCPT,KB-3-1 tox,DT40 TDP1 CPT,HT1080NT lethal,KB-V1 cytotox
Cc1cc(C(=O)Nc2ccccc2Cl)n(-c2ccccc2)n1,-,-,-,?,-,-
CC(=O)c1cccc(Nc2cc(C)nc3c(C)cc(C)cc23)c1,?,15µM,-,?,-,16µM
Cc1ccccc1S(=O)(=O)Cc1ccc(C(=O)NCCN(Cc2ccccc2)C(C)C)o1,-,16µM,-,?,-,?
CCOC(=O)c1c(NC(=O)c2nn(C)cc2[N+](=O)[O-])sc(C)c1C,-,-,-,-,-,-
CCCN(CCC)C(=O)C1CC(=O)OC12CCCCC2 (centres undefined),-,-,-,-,-,-
Cc1cc(NC(=O)CS(=O)(=O)c2cn(Cc3ccc(F)cc3)c3ccccc23)no1,-,10µM,?,21µM,-,-
CCOc1ccc(CNC(=O)c2ccc3c(Cl)c4c(nc3c2)CCCC4)cc1,.,-,-,20.6µM,.,-
Cc1cc(NS(=O)(=O)c2ccc3nc(-c4ccccc4)[nH]c3c2)ccc1Br,.,15µM,?,?,.,-
Cc1ccc(S(=O)(=O)N2CCOCC2)cc1NC(=O)CNC(C)c1ccccc1 (centres undefined),-,-,.,-,-,.
CCOc1ccc(NC(=O)C2CCCN(c3nn4cc(-c5ccc(OC)cc5)nc4s3)C2)cc1 (centres undefined),.,10.3µM,-,?,.,-
COc1ccc(CNC(=O)C2CCCN2S(=O)(=O)c2ccccc2)cc1 (centres undefined),-,?,-,?,-,?
Cc1nn(Cc2ccccc2Cl)c(C)c1C(=O)NC1=NCCS1,-,-,-,-,-,-
Nc1nc(N)nc(-c2cccc(Br)c2)n1,-,?,-,-,-,-
C=CCn1c(=N)n(CC(=O)c2ccc(Br)s2)c2ccccc21,-,18µM,15µM,?,-,-
Cc1cccc(NC(=O)C2CCCN(S(=O)(=O)c3cccc4nsnc34)C2)c1 (centres undefined),-,?,-,?,-,-
COc1ccc(CNC(=O)CCn2c(=O)c3cccn3c3ccc(F)cc32)cc1OC,.,?,.,-,.,.
Cc1ccc(OCc2cc(C(=O)NC(C)Cc3cnccn3)no2)cc1C (centres undefined),-,?,-,?,-,?
CC1(Cc2ccc(OC(F)(F)F)cc2)C(=O)Nc2ccc(OC(F)(F)F)cc21 (centres undefined),?,?,-,?,?,-
COC(=O)c1c(C)oc2ccc(N(C(=O)c3ccncc3)S(=O)(=O)c3cc(C)c(C)cc3C)cc12,.,5.2µM,.,10µM,.,.
Cc1cc(C)cc(NC(=O)CSc2nccn2-c2ccccc2)c1,.,23µM,-,?,.,?
CNC(=S)N1N=C(c2ccc(C)cc2)CC1c1ccc(OC)c(OC)c1 (centres undefined),-,15µM,-,?,-,-
CCCCCN1C=CC(=C2C(=O)c3ccccc3C2=O)C=C1,9.2µM,?,-,13µM,23.1µM,9.2µM
Cc1cccn2c(=O)c(C(=O)NC3CCCCC3C)c(O)nc12 (centres undefined),?,15µM,?,?,-,16µM
Cn1nc(C(=O)NCc2ccc(Cl)cc2)c2c1-c1ccccc1S(=O)(=O)C2,-,?,-,?,-,-
O=C(COc1ccc(Cl)cc1Br)Nc1nnc(C2CC2)s1,-,-,-,-,-,-
SMILES,HT1080 IDH1KD tx,TDP1 cell noCPT,KB-3-1 tox,DT40 TDP1 CPT,HT1080NT lethal,KB-V1 cytotox
CCCCCCC/C=N/Nc1nnc(Cc2ccccc2)c(=O)[nH]1,-,-,-,-,-,-
CCN(CC)c1ccc(C(=O)NNC(=O)CCl)cc1,?,?,?,16µM,-,-
COc1ccc(-c2cn3nc(N4CCCC(C(=O)Nc5cc(C)cc(C)c5)C4)sc3n2)cc1 (centres undefined),.,8.2µM,-,8.2µM,.,-
Cc1ccc(C)c(N2CCN(C(=O)Cn3c(=O)oc4cc(S(=O)(=O)N5CCCC5)ccc43)CC2)c1,-,11.6µM,-,16.4µM,-,-
Cc1ccccc1C(=O)Nc1ccc2c(c1)CCCN2C(=O)c1cccs1,?,?,?,18µM,?,?
CC(C)(C)OC(=O)NCCc1nc(NC(=O)OCc2ccccc2)sc1C(=O)O,-,-,-,-,-,-
Cc1ccnc2nc(C(=O)Nc3ccc(S(=O)(=O)N4CCCC4)cc3)nn12,-,-,-,?,-,-
Oc1ccccc1/C=N/Nc1nc2ccccc2o1,?,2.9µM,?,3.3µM,?,?
COC(=O)C1CCCN1C(=O)COc1ccc(Cl)cc1Br (centres undefined),-,?,-,18µM,-,-
O=C(Cc1ccc(Cl)cc1)N/N=C/c1c(Cl)cccc1Cl,-,?,-,-,-,-
c1cncc(CNc2nc(-c3ccoc3)nc3ccccc23)c1,.,21µM,.,?,.,.
O=C(COC(=O)c1cccc(C(F)(F)F)c1)NC(=O)NC1CCCC1,-,?,-,?,-,-
CCC1CCCCN1CCCNC(=O)Cn1ncc2c(C)n(Cc3ccccc3Cl)c(C)c2c1=O (centres undefined),-,18µM,-,18µM,-,-
CC(=O)c1cccc(NC(=O)C2Cc3c(-c4ccco4)ccnc3O2)c1 (centres undefined),-,16.4µM,?,?,-,4.61µM
CCOc1ccc(-c2nc(CSCC(=O)NC3CCCc4ccccc43)c(C)o2)cc1 (centres undefined),-,?,-,18µM,-,-
COc1ccc(CN2C(=O)c3cccnc3C2Nc2ccc(OC)c(Cl)c2)cc1 (centres undefined),-,-,-,-,-,15µM
C=CC[n+]1c(-c2ccc(OC)c(OC)c2)csc1NNC(=O)Nc1ccccc1,16µM,6.5µM,?,7.3µM,?,18µM
N=c1n(CCN2CCCCC2)c2ccccc2n1CC(O)COc1ccccc1 (centres undefined),?,15µM,?,18µM,15µM,-
